Measurements taken from PubChem BioAssay AID1159580 (chemical genetic matrix, 2015).
Among all 5,500 compounds or so, about 2,000 (36%) were called active. Another 18% or so got no clear call; they are omitted. No stated cut-off is given here; in the data, active means normalized growth mostly below about 0.91 (no sharp cut-off); inconclusive means no clear call, values can overlap the other calls; inactive means mostly above about 0.92. The list shows a part of the results.

Assay: chemical genetic growth profiling, strain panel (AID 1159580);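 further: tested at 20 µM; growth read once vehicle control cultures reached saturation at 30 °C; 1 = growth at the plate median or of vehicle wells; lower values mean less growth of the strain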
Conditions: S. cerevisiae deletion strains, growth OD

Measured: normalized growth

C#Cc1cccc(N=Cc2cc(Cl)cc(Br)c2O)c1
active: locus YAR019C, strain CDC15, hits give low values 0.101 | locus YBL105C, strain PKC1, hits give low values 0.0988 | locus YBR135W, strain CKS1, hits give low values 0.128 | locus YBR136W, strain MEC1, hits give low values 0.107 | locus YBR160W, strain CDC28, hits give low values 0.134 | locus YDL017W, strain CDC7, hits give low values 0.1 | locus YDL028C, strain MPS1, hits give low values 0.108 | locus YDL101C, strain DUN1, hits give low values 0.165 | locus YDL108W, strain KIN28, hits give low values 0.122 | locus YDL214C, strain PRR2, hits give low values 0.103 | locus YDR052C, strain DBF4, hits give low values 0.451 | locus YDR054C, strain cdc34, hits give low values 0.482 | locus YDR226W, strain ADK1, hits give low values 0.534 | locus YDR477W, strain SNF1, hits give low values 0.117 | locus YER123W, strain YCK3, hits give low values 0.112 | locus YER133W, strain GLC7, hits give low values 0.114 | locus YFL009W, strain cdc4, hits give low values 0.108 | locus YFL029C, strain CAK1, hits give low values 0.0962 | locus YFR003C, strain YPI1, hits give low values 0.11 | locus YFR019W, strain FAB1, hits give low values 0.107 | locus YFR028C, strain CDC14, hits give low values 0.104 | locus YGR040W, strain KSS1, hits give low values 0.13 | locus YGR052W, strain FMP48, hits give low values 0.127 | locus YGR092W, strain DBF2, hits give low values 0.114 | locus YHR030C, strain SLT2, hits give low values 0.127 | locus YHR079C, strain IRE1, hits give low values 0.125 | locus YHR082C, strain KSP1, hits give low values 0.157 | locus YHR205W, strain SCH9, hits give low values 0.021 | locus YIL147C, strain SLN1, hits give low values 0.112 | locus YJL095W, strain BCK1, hits give low values 0.135 | locus YJL128C, strain PBS2, hits give low values 0.257 | locus YJL157C, strain FAR1, hits give low values 0.0902 | locus YJR016C, strain ILV3, hits give low values 0.103 | locus YJR066W, strain TOR1 (second series), hits give low values 0.109 | locus YJR066W, strain TOR1, hits give low values 0.137 | locus YKL048C, strain ELM1, hits give low values 0.129 | locus YKL067W, strain YNK1, hits give low values 0.109 | locus YKL101W, strain HSL1, hits give low values 0.128 | locus YKL193C, strain SDS22, hits give low values 0.108 | locus YKL203C, strain TOR2, hits give low values 0.113 | locus YLR113W, strain HOG1, hits give low values 0.132 | locus YLR133W, strain CKI1, hits give low values 0.106 | locus YLR403W, strain SFP1, hits give low values 0.0146 | locus YML070W, strain DAK1, hits give low values 0.13 | locus YMR001C, strain CDC5, hits give low values 0.0999 | locus YMR205C, strain PFK2 (second series), hits give low values 0.12 | locus YMR277W, strain FCP1, hits give low values 0.108 | locus YNL006W, strain LST8, hits give low values 0.0957 | locus YNL020C, strain ARK1, hits give low values 0.11 | locus YNL161W, strain CBK1, hits give low values 0.107 | locus YNL183C, strain NPR1, hits give low values 0.156 | locus YNL207W, strain RIO2, hits give low values 0.119 | locus YNL222W, strain SSU72, hits give low values 0.095 | locus YNL307C, strain MCK1 (second series), hits give low values 0.114 | locus YOL078W, strain AVO1, hits give low values 0.104 | locus YOL136C, strain PFK27, hits give low values 0.1 | locus YOR061W, strain CKA2, hits give low values 0.115 | locus YOR119C, strain RIO1, hits give low values 0.11 | locus YOR231W, strain MKK1, hits give low values 0.119 | locus YOR329C, strain SCD5, hits give low values 0.0917 | locus YPL031C, strain PHO85, hits give low values 0.116 | locus YPL153C, strain RAD53, hits give low values 0.127 | locus YPL204W, strain HRR25, hits give low values 0.13 | locus YPL209C, strain IPL1, hits give low values 0.102 | locus YPL256C, strain CLN2, hits give low values 0.16 | locus YPR025C, strain CCL1, hits give low values 0.101 | strain NNK1, hits give low values 0.108 | strain TSCII, hits give low values 0.102

O=C(NCC1CCCCN1)c1cc(OCC(F)(F)F)ccc1OCC(F)(F)F (stereo not given)
inactive: locus YAL040C, strain CLN3, hits give low values 0.988 | locus YCL061C, strain MRC1 (second series), hits give low values 1 | locus YDR150W, strain NUM1, hits give low values 1.01 | locus YDR363W, strain ESC2, hits give low values 1.01 | locus YER002W, strain NOP16, hits give low values 0.987 | locus YGR229C, strain SMI1, hits give low values 1.03 | locus YNL175C, strain NOP13, hits give low values 0.989 | locus YNL197C, strain WHI3, hits give low values 0.986 | locus YNL224C, strain SQS1, hits give low values 1.04 | locus YNL322C, strain KRE1, hits give low values 0.995 | locus YOR083W, strain WHI5 (second series), hits give low values 1.01 | locus YPL241C, strain CIN2, hits give low values 0.998
